# Measurements from PubChem BioAssay (NCATS).
# Inconclusive results are not listed. Values without a mark were called inactive. Active and inactive are the calls of the source. Calls follow the shape of the dose curve; as a rule, active = well fitted cell-killing curve with a large enough effect; inconclusive = small, poorly fitted or top-dose-only effect; inactive = flat fitted curve, though single readings scatter.
# Assay: Quantitative highthroughput screen to assess conditional lethalithy of P12 Ichikawa cells grown in RPMI1640 with dialyzed fetal bovine serum (RPMI+ds) (AID 1963880); also: nearly all actives have a fitted effect of over 35% in size;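 as to viability: 100% = DMSO wells and 0% = empty wells on each plate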
# Details: ATP luminescence, 48 h; Potency: P12-Ichikawa viability; series mostly up to 45.8 µM; viability: at the top concentration
# Method in brief: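 Each medium arm—HPLM with 10% dialyzed FBS, or RPMI1640 with 5 mM glucose and 10% untreated or dialyzed FBS—was screened against an 11-point, 3-fold compound titration for 48 h at 37 °C, with CellTiter-Glo luminescence as endpoint.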
# Potency is read from the fitted curve at half-maximal effect.
SMILES,viability,Potency
CCC[C@@H](NC(=O)[C@@H]1[C@H]2CCC[C@@H]2CN1C(=O)[C@@H](NC(=O)[C@@H](NC(=O)c1cnccn1)C1CCCCC1)C(C)(C)C)C(=O)C(=O)NC1CC1,91.2%,–
C[C@H]1C[C@H]2[C@@H]3CCC4=CC(=O)C=C[C@]4(C)[C@@H]3C(=O)C[C@]2(C)[C@@]1(O)C(=O)CO,84.7%,–
OCc1ccccc1O[C@@H]1O[C@H](CO)[C@H](O)[C@H](O)[C@H]1O,–,16.6 µM (active)
C[C@H]1Oc2cc(cnc2N)-c2c(nn(C)c2C#N)CN(C)C(=O)c2ccc(F)cc21,104%,–
CCc1cnn2c(NCc3ccc[n+]([O-])c3)cc(N3CCCC[C@@H]3CCO)nc12,–,0.118 µM (active)
O=C(O)[C@H](Cc1c[nH]c2ccccc12)N1C(=O)c2ccccc2C1=O,96.8% [at 92.2 µM],–
O=c1oc2cc(O)ccc2s1,90.2%,–
NC1CCC(Nc2nc(Nc3ccc(C(=O)N4CCCCC4)cc3)c3ncn(-c4cccc(F)c4)c3n2)CC1 (centres undefined),107%,–
COc1cc(C)c(C=CC(C)=CC=CC(C)=CC(=O)O)c(C)c1C,94%,–
C=C1C(=CC=C2CCC[C@]3(C)[C@@H]([C@H](C)C=C[C@H](C)C(C)C)CC[C@@H]23)C[C@@H](O)C[C@@H]1O,–,14.8 µM (active)
C=CCc1cccc(C=NNC(=O)CN2CCN(Cc3ccccc3)CC2)c1O,–,13.2 µM (active)
C[C@H](NC(=O)C(C#N)=Cc1cccc(Br)n1)c1ccccc1,–,2.35 µM (active)
O=C(Nc1c(Cl)cncc1Cl)c1ccc(OC(F)F)c(OCC2CC2)c1,97.2%,–
Cc1c(O)cccc1C(=O)N[C@@H](CSc1ccccc1)[C@H](O)CN1C[C@H]2CCCC[C@@H]2C[C@@H]1C(=O)NC(C)(C)C,85.2%,–
O=c1[nH]c(=O)n([C@H]2C[C@@H](O)[C@@H](CO)O2)cc1I,90.5%,–
O=C(OCC#CCSc1nnc(-c2cccc3ccccc23)o1)c1cc2ccccc2s1,97.4%,–
NC(=O)NN=Cc1ccc([N+](=O)[O-])o1,102%,–
C[C@@H]1[C@H](O)[C@@H](C)C=CC=CC=CC=CC=CC=CC=C[C@H](O[C@@H]2O[C@H](C)[C@H](O)[C@H](N)[C@@H]2O)C[C@@H]2O[C@](O)(C[C@@H](O)C[C@@H](O)[C@H](O)CC[C@@H](O)C[C@@H](O)CC(=O)O[C@H]1C)C[C@H](O)[C@@H]2C(=O)O,103%,–
CC=CC(=O)N(CC)c1ccccc1C,96.5%,–
N=C1SC(=Cc2ccc(-c3ccc4c(c3)C(=O)NC4=O)o2)C(=O)N1c1ccc(Br)cc1,86.8%,–
Cc1nc(NC(=O)N2CCC[C@@H]2C(N)=O)sc1-c1csc(C(C)(C)C)n1,–,2.35 µM (active)
CCCCCOC(=O)Nc1nc(=O)n([C@@H]2O[C@H](C)[C@@H](O)C2O)cc1F (some centres undefined),100%,–
CC(=O)OCC(=O)[C@@]1(O)CC[C@H]2[C@@H]3CCC4=CC(=O)CC[C@]4(C)[C@@H]3C(=O)C[C@@]21C,104%,–
CCC(C)(C)c1ccc(CC(C)CN2C[C@@H](C)O[C@@H](C)C2)cc1 (some centres undefined),92.8%,–
